PAFAH1B3 inh: PAFAH1B3 (human) inhibition. Q15102. inhibition, % at 3.39 µM. 340,000 tested, 0.28% active. AID 492972. recombinant PAFAH1B3, FP-rhodamine probe, fluorescence polarization;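 active means inhibition above the screen-wide average of all tested compounds plus 3 SD, cut at about 25% in these data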
PAFAH2 inh: inhibitors of human PAFAH2; Q99487; recombinant PAFAH2, FP-rhodamine activity probe, fluorescence polarization; inhibition, % at 3.39 µM; 340,000 tested, 0.99% active; AID 492956;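 active means inhibition above the mean over all tested compounds plus 3 SD, cut at about 30% in these data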;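 further: inhibitors block probe labeling of enzyme so polarization drops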
ZTA DNA inh: blocks Epstein-Barr virus ZTA, an EBNA-1 counter-screen. ZTA-DNA binding, fluorescence polarization. AID 2234. P03206. inhibition, % at 11 µM. 320,000 tested, 0.15% active; in the data active means inhibition above about 33%
Target sequence (P03206 whole entry, looked up): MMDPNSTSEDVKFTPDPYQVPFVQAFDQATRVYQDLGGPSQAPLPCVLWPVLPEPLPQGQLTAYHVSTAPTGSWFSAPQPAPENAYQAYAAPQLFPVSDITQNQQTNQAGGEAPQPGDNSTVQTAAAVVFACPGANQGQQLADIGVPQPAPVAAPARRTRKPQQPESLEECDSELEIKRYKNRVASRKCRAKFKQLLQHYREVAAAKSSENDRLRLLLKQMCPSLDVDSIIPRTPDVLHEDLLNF
EBNA-1 inh: blocks EBNA-1 binding to DNA | EBNA-1 DNA binding, fluorescence polarization | inhibition, % at 14.8 µM | 300,000 tested, 0.34% active | AID 1950; in the data active means inhibition above about 28%
rCAG binder: binds r(CAG) RNA repeats; r(CAG) RNA repeat, TO-PRO-1 dye displacement fluorescence; inhibition, % at 3 µM; 370,000 tested, 1.3% active;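 active means inhibition above the plate cutoff, the mean of all test compounds on that plate plus 3 SD, cut at about 35% in these data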;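 further: higher means more dye released from RNA so lower well fluorescence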
PAFAH1B2 inh: PAFAH1B2 (human) inhibition | recombinant PAFAH1B2, FP-rhodamine activity probe, fluorescence polarization | inhibition, % at 3.39 µM | 340,000 tested, 1.2% active | AID 492953;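 active means inhibition above the mean of all tested compounds plus 3 SD, cut at about 24% in these data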
Target sequence (P68402 whole entry, looked up): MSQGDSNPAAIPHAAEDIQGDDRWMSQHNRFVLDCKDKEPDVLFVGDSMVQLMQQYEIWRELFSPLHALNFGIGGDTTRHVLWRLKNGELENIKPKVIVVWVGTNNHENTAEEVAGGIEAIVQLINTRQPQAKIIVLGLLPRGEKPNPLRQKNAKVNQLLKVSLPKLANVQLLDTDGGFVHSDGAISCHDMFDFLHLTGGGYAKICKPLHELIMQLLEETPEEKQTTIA
rCAG bind conf: r(CAG) RNA repeat binding, confirmation; shares compounds with rCAG binder; TO-PRO-1 dye displacement fluorescence; inhibition, % at 3 µM; 4,300 tested, 70% active; AID 652065;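 active means inhibition above a per-plate cutoff, the mean inhibition of sample wells plus 3 SD, cut at about 35% in these data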;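 further: loss of TO-PRO-1 fluorescence as compound displaces dye from 1x1 AA loop RNA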
DNA CAG counter: disrupts DNA CAG TO-PRO-1 complex, flagging rCAG hits; shares compounds with rCAG binder; d(CAG) DNA oligo TO-PRO-1 dye displacement, fluorescence; inhibition, % at 3 µM; 4,300 tested, 94% active;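 active means inhibition above its plate's cutoff, the mean test-well inhibition plus 3 SD, cut at about 4.8% in these data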;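 further: hits displace the dye from DNA and so lower well fluorescence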
dCAG dye DR: counter-screen for rCAG binders: inhibitors of DNA CAG TO-PRO-1 complex. IC50, µM. DNA CAG/GTC duplex TO-PRO-1 dye displacement fluorescence. 250 tested, 20% active. shares compounds with rCAG binder; in the data active means IC50 below about 10 µM
Hits are given with their value; . = inactive; / = no result given. Shown are actives, neighbours in structure and some others; about 2.9% of the full set was active somewhere.

SMILES | PAFAH1B3 inh | PAFAH2 inh | ZTA DNA inh | EBNA-1 inh | rCAG binder | PAFAH1B2 inh | rCAG bind conf | DNA CAG counter | others
O=[N+]([O-])c1ccc(N/N=C/c2cccc(O)c2O)c(S(=O)(=O)N2CCOCC2)c1 | . | . | . | . | 35.0 | . | . | 17.8
O=C(N=Nc1c(O)[nH]c2ccccc12)c1cc(NS(=O)(=O)c2cccs2)cc(NS(=O)(=O)c2cccs2)c1 | . | . | . | . | 67 | . | 73 | 35
CCCNC(=S)N1CCN(C(c2ccccc2)c2ccccc2)CC1 | . | . | . | . | . | . | / | /
CC1CCN(C2=NC(=O)N(c3ccc(Br)cc3)C(=O)C2)CC1 | / | / | / | / | . | / | / | /
Cc1snc(S(=O)(=O)/C(C#N)=N/Nc2ccc(C(F)(F)F)cc2)c1C#N | . | . | . | . | 68 | . | 78 | 35
CCCn1c(N)c(N2CCCCC2)c(=O)n(CC(=O)Nc2ccc(OC(F)(F)F)cc2)c1=O | . | . | . | . | 37 | . | . | .
CC(CCc1ccccc1)NC(=O)COC(=O)c1cc(NS(=O)(=O)c2ccc(Cl)c([N+](=O)[O-])c2)ccc1O (stereo not drawn) | . | . | . | . | 46.4 | . | 43.4 | 12.3
CN1CCN(S(=O)(=O)c2cccc(C(=O)Nc3sc4c(c3-c3nc5ccccc5[nH]3)CCCC4)c2)CC1 | . | . | . | . | 37.8 | . | . | 19.5
CC1=C(C(=O)OCc2ccccc2)C(c2ccsc2)NC(=O)N1C (stereo not drawn) | . | . | . | . | . | . | / | /
Cc1ccnc(OC(C(=O)O)C(OCc2ccccc2)(c2ccccc2)c2ccc(C(F)(F)F)cc2)n1 (stereo not drawn) | . | . | . | . | 50 | . | 49 | 14 | dCAG dye DR=.
COc1ccc(S[C@]2(C(=O)N3CCN(c4ncccn4)CC3)CC(=O)N(c3ccc(Cl)cc3)[C@@H]2c2ccc(OC)cc2)cc1 | / | / | / | / | . | / | / | /
CCOc1cc(Br)cc(C(c2c(C(=O)O)[nH]c3ccccc23)c2c(C(=O)O)[nH]c3ccccc23)c1O | . | . | . | . | 95.3 | 79.2 | 84.0 | 59.0
O=S(=O)(N/N=C/c1ccccc1OCc1ccc(Cl)cc1)c1ccccc1 | . | . | . | . | . | . | / | /
O=C(O)c1cccc(NS(=O)(=O)c2ccc(Oc3ccc(S(=O)(=O)Nc4cccc(C(=O)O)c4)cc3)cc2)c1 | . | . | . | . | 47 | . | . | .
Nc1c(C(=O)N2CCN(c3ccccc3)CC2)nnn1Cc1ccc(Cl)cc1 | / | / | / | / | . | / | / | /
NS(=O)(=O)c1cc(C(=O)NC2CCSc3ccccc32)ccc1Cl (stereo not drawn) | . | . | . | . | 80 | . | 81 | 49
Cc1cc(NC(=O)Cc2cccs2)no1 | . | 35 | . | . | 40 | . | 35 | 23
O=C(O)CCC(=O)Nc1sc2c(c1C(=O)Nc1cccc3ccccc13)CCCCC2 | . | . | . | . | 43.2 | . | . | 15.3
CC(C)(C)NC(=O)C1C(c2ccc(C(F)(F)F)cc2)=Nc2ccccc2N1C(=O)c1cccc2ccccc12 (stereo not drawn) | / | / | / | / | . | / | / | /
Cc1ccc(CNC(=O)CCS(=O)(=O)c2cc3c(cc2Br)CCN3C(=O)C2CC2)o1 | / | / | / | / | . | / | / | /
Cc1cccc(N=C2NC(=O)/C(=C/C=C/c3ccco3)S2)c1 | 27 | 32 | . | . | 52 | . | 43 | 23
COc1cc(Cn2c3ccc(NC(=O)CC(C)C(F)(F)F)cc3c(=O)n2C)ccc1F (stereo not drawn) | / | / | / | / | . | / | / | /
O=C(Nc1nc(-c2ccco2)c(-c2ccco2)s1)C1CCC1 | . | . | . | . | 37 | . | . | 11
O=C(CSc1nc2ccccc2o1)NC1CCCC1 | . | . | . | . | . | . | / | /
CC(C)c1nc(N(C)S(C)(=O)=O)nc(-c2ccc(F)cc2)c1/C=C/[C@H](O)C[C@@H](O)CC(=O)O | / | / | / | / | . | / | / | /
SMILES | PAFAH1B3 inh | PAFAH2 inh | ZTA DNA inh | EBNA-1 inh | rCAG binder | PAFAH1B2 inh | rCAG bind conf | DNA CAG counter | others
O=C1CC(c2ccco2)Sc2ccccc2N1 (stereo not drawn) | . | . | . | . | . | . | / | /
Cc1ccc([N+](=O)[O-])cc1NC(=O)c1c(-c2ccccc2)noc1C | . | . | . | . | . | . | / | /
O=C(NN1C(=O)/C(=C/c2ccc(O)c([N+](=O)[O-])c2)SC1=S)c1ccccc1Cl | . | . | . | . | 39 | . | . | 5.5
Cc1ccc(C2CCC3(CCC(=O)N3CCOC(=O)Nc3cccc(C#N)c3)CC2)cc1 (stereo not drawn) | / | / | / | / | . | / | / | /
O=C(Nc1cccc(C(F)(F)F)c1)c1cccc(NS(=O)(=O)c2ccc(O)c(C(=O)O)c2)c1 | . | . | . | . | 79 | . | 62 | 24
CC(C)(C)OC(=O)N1c2ccccc2[C@]2(N3CCCC3)C[C@H](C(=O)O)N(C(=O)OC(C)(C)C)[C@H]12 | / | / | / | / | . | / | / | /
O=C(O)c1cccc(NC(CNS(=O)(=O)c2ccc(Cl)cc2)c2ccccc2)c1 (stereo not drawn) | . | . | . | . | 43 | 75 | 37 | 11
N#Cc1c(SCC(=O)Nc2nccs2)sc2c(O)cc(=O)[nH]c12 | . | 32 | . | . | 71 | . | 52 | 24
N#Cc1c(NC(=O)c2cccc(S(=O)(=O)Nc3ccc(C(=O)O)cc3)c2)sc2c1CCCC2 | . | . | . | . | 61.2 | . | 45.6 | 17.2
CN(C(=O)c1ccc(NC(=O)Cc2cccc(NC(=O)C3CCN(C(=O)CCc4ccccc4)CC3)c2)cc1)C1CC1 | / | / | / | / | . | / | / | /
COC(=O)[C@]12C[C@H](CC(=O)N3CCN(C(=O)c4ccco4)CC3)C(=O)N(Cc3ccc(Cl)cc3Cl)C1=C[C@H](C(C)C)O[C@@H]2C1CC1 | / | / | / | / | . | / | / | /
O=Cc1cn(CCC(=O)O)nc1-c1cccc(Br)c1 | . | . | . | . | . | . | / | /
O=C(CCCN1C(=O)/C(=C/c2cccs2)SC1=S)Nc1ccccc1O | . | . | . | . | . | . | / | /
COc1ccccc1OCC(=O)Nc1ccc(C(=O)Nc2ccccc2C(=O)O)cc1 | / | / | / | / | 58 | / | 65 | 23
COc1ccc(NC(=O)Nc2ccc3c(c2)C(=O)N([C@H](C)CO)C[C@H](C)[C@H](CN(C)Cc2ccc(C(=O)O)cc2)OCCCC[C@@H](C)O3)cc1 | / | / | / | / | 36.9 | / | 41.5 | 10.4
CC(=O)CC[C@H]1CC[C@]2(CCCN(C(=O)C3CCCC3)C2)O1 | / | / | / | / | . | / | / | /
COc1cccc(NC(=O)Cc2nnc(SCC(=O)NC3CCCCC3)n2C)c1 | . | . | . | . | . | . | / | /
CN(C(=O)COC(=O)c1cc(NS(=O)(=O)c2cc([N+](=O)[O-])ccc2Cl)ccc1O)C1CCCCC1 | . | . | . | . | 56.0 | 26.3 | 52.8 | 16.7
Cc1ccc(CC(C)(O)CC(C)(O)Cc2ccc(C)cc2)cc1 (stereo not drawn) | / | / | / | / | . | / | / | /
COC(=O)[C@]12C[C@H](CC(=O)N3CCCC3)C(=O)N(Cc3ccccc3)C1=C[C@H](COCc1ccccc1)O[C@@H]2C | / | / | / | / | . | / | / | /
CCCCCCCCN1C(=O)[C@@H](CC(=O)N2CCC(c3ccccc3)CC2)C[C@@]2(C(=O)OC)C1=C[C@H](C(C)(C)C)O[C@@H]2C | / | / | / | / | . | / | / | /
C=CCN=C1NC(c2cccc(F)c2)C(C(=O)OC)=C(C)N1Cc1cccc(C(F)(F)F)c1 (stereo not drawn) | / | / | / | / | . | / | / | /
COc1ccc(C(=O)Nc2ccccc2C(=O)Nc2ccccc2C(=O)O)cc1 | . | . | . | . | 78 | . | 77 | 40

Source: PubChem BioAssay
